Results filed as inconclusive are left out. Entries that show only a call come without a potency. Unmarked numbers belong to inactive results. Activity calls are given as the source filed them. Calls follow the shape of the dose curve; as a rule, active = well fitted inhibition curve with a large enough effect in the repeat runs; inconclusive = weak or mixed curves; inactive = no such curve, though single readings can be large or run the other way.
What follows are molecules tested against Estrogen receptor (Homo sapiens) (UniProt P03372) (assay: qHTS assay to identify small molecule antagonists of the estrogen receptor alpha (ER-alpha) signaling pathway using the BG1 cell line in the presence of 0.1 nM 17-beta-estradiol (AID 1259244; also: nearly all actives have a fitted effect of over 50% in size)). Settings: VM7Luc4E2 (BG1) ERE-luciferase, antagonist mode, 0.1 nM E2, 22 h; series mostly up to 92.4 µM.
From the text: National Center for Advancing Translational Sciences [NCATS]
NIH Chemical Genomics Center [NCGC]
U.S. Environmental Protection Agency [EPA]
National Institutes of Environmental Health Sciences [NIEHS]
National Toxicology Program [NTP]
U.S. Food and Drug Administration [FDA]
Estrogen receptor (ER), a member of the nuclear hormone receptor plays an important role in development, metabolic homeostasis and reproduction. Two subtypes of ER, ER-alpha and ER-beta, have similar expression patterns with some uniqueness in both types. Endocrine disrupting chemicals (EDCs) and their interactions with steroid hormone receptors like ER causes disruption of normal endocrine function. Therefore, it is important to understand the effect of environmental chemicals in ER signaling pathway. For identifying ER antagonists, VM7Luc4E2 cell line was used to screen against Tox21 compound libraries.
VM7Luc4E2 cell line (provided by Denison MS, University of California) endogenously express full-length ER-alpha and is stably transfected with a plasmid containing four estrogen responsive elements (ERE) upstream of a luciferase reporter gene. The current screening for identification of ER-alpha inhibitors against Tox21 compound libraries used lower concentration (0.1 nM) of 17beta-Estradiol as a stimulator.
Tox21 Assay Protocol Summary:
VM7Luc4E2 cells were cultured in phenol red free assay medium containing 10% charcoal stripped FBS for 5 days prior to the assay. The cells were dispensed at 4,000 cells/well in 4 uL of assay medium into white wall/solid-bottom 1536-well plates (Corning Life Sciences, Corning, NY) using a Multidrop Combi (ThermoFisher Scientific, Waltham, MA) dispenser. After the assay plates were incubated at 37C and 5% CO2 for 24 hr, 23 nL of compounds dissolved in DMSO, positive controls or DMSO only was transferred to the assay plates by a Pintool station (Kalypsys, San Diego, CA). The transfer of compounds was followed by the addition of 1 uL of 0.1 nM (final concentration) agonist (17beta-Estradiol)/assay medium using a Flying Reagent Dispenser (FRD, Aurora Discovery, San Diego, CA). The plates were incubated at 37C and 5% CO2 for 22 hr. For luciferase reporter gene assay, 4 uL of ONE-Glo reagent (Promega Corporation, Madison, WI) was added to each well using the FRD and after 30 min incubation at room temperature luminescence intensity was measured using ViewLux plate reader (PerkinElmer, Shelton, CT).

Sequence of Estrogen receptor (Homo sapiens) (P03372 whole entry, looked up): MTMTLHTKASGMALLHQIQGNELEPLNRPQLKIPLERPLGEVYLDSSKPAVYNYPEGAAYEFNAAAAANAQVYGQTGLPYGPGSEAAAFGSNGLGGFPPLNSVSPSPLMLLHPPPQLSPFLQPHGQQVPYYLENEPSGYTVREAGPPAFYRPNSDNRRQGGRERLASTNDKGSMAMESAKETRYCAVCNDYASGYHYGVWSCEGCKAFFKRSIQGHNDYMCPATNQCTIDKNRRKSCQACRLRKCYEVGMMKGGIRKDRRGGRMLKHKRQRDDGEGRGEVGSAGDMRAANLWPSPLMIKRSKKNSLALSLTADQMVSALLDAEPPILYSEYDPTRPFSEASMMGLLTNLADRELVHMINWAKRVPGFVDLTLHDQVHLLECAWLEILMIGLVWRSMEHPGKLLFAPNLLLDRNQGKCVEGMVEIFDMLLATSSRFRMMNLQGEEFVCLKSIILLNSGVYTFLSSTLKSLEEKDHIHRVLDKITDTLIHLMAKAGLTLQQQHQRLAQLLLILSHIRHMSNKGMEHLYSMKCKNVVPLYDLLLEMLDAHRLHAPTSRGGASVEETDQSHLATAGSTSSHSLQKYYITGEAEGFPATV

Compound | Potency | activity change, negative = inhibition
Cc1c(Cl)cccc1Nc1ccccc1C(=O)O | inactive | –
N#C[C@@H]1CC(F)(F)CN1C(=O)CNC1CC2CCC(C1)N2c1ncccn1 (stereo not given in full) | inactive | –
CCCC(=O)OCCC(C)C | inactive | –
CC(=O)c1ccc(Cl)c(Cl)c1Cl | inactive | –
CCC(C(=O)O)c1ccc(N2Cc3ccccc3C2=O)cc1 (stereo not given) | inactive | –
COC=O | – | -1.73% [at 8.39 µM]
O=C(O)c1ccc2c(c1)nc(C(=O)NC1CCN(C3CC3)CC1)n2Cc1cc(-c2ccc(Cl)s2)on1 | – | -4.46% [at 19 µM]
O=C(O)CCc1nc2ccccc2[nH]1 | inactive | –
C=CC(=O)OCCCCCCCCCC | inactive | –
O=C(O)c1ccc2cc(O)ccc2c1 | inactive | –
CCOC(=O)CC(O)(CC(=O)OCC)C(=O)OCC | inactive | –
CC1(C)CC(O)CC(C)(C)N1[O] | inactive | –
O=C(O)c1cc(C(=O)O)c(C(=O)O)cc1C(=O)O | inactive | –
Nc1ccc(-c2ccc(F)cc2)cc1 | inactive | –
S=c1[nH][nH]c(=S)s1 | inactive | –
C1=COCCC1 | inactive | –
CCCC1CCCC(=O)O1 (stereo not given) | inactive | –
CNc1ccccc1 | inactive | –
O=[N+]([O-])c1cccc(I)c1 | inactive | –
Oc1ccc(CCNCCCCCCNCCc2ccccc2)cc1O | inactive | –

Compound | Potency | activity change, negative = inhibition
Nc1ccc(C(=O)Oc2ccccc2)c(O)c1 | inactive | –
CC1(C)C(=O)NC(=O)N1CO | inactive | –
CC[C@H](NC(C)C)[C@H](O)c1ccc(O)c2[nH]c(=O)ccc12 | inactive | –
Cc1ccc(NC=O)c(C)c1 | inactive | –
CC(C)(C)NCC(O)COc1ccc(NC(=O)NC2CCCCC2)cc1 (stereo not given) | inactive | –
CC(C)(C(=O)O)c1ccc(C(O)CCCN2CCC(C(O)(c3ccccc3)c3ccccc3)CC2)cc1 (stereo not given) | inactive | –
Clc1nc2ccccc2nc1Cl | inactive | –
C=CCCC | inactive | –
Cc1cc(C)n(CO)n1 | inactive | –
CCn1nc(Cc2ccccc2)cc1C1CCN(C[C@H]2C[C@H](N(C)[C@@H](C(=O)O)C(C)C)C[C@@H]2c2cccc(F)c2)CC1 | inactive | –
O=C(O)c1cccnc1Nc1cccc(C(F)(F)F)c1 | inactive | –
O=C(O)c1cccc(C(=O)O)c1C(=O)O | inactive | –
CC(COc1ccccc1)NC(C)C(O)c1ccc(O)cc1 (stereo not given) | inactive | –
CC(Cc1ccccc1)(NC(=O)CN)c1ccccc1 (stereo not given) | inactive | –
Clc1cccc(C(c2ccc3nc[nH]c3c2)n2ccnc2)c1 (stereo not given) | inactive | –
O=C(O)c1ccccc1-n1cc(C(=O)O)c(=O)c2cc(Nc3c(F)cc(F)cc3Cl)c(Cl)cc21 | inactive | –
C=CC(=O)NC(C)(C)C | inactive | –
CCCCCC1CCC(=O)O1 (stereo not given) | inactive | –
CCCc1ccc(OC)cc1 | inactive | –
O=C(Cl)c1cc(Cl)cc(Cl)c1 | inactive | –

Source: PubChem BioAssay (Tox21)
